Screens: PubChem BioAssay, National Center for Advancing Translational Sciences (NCATS)
IL-1B inflam inh: inflammasome signaling inhibition, IL-1 beta readout; 4.7% of 360,000 active; activity change, % at 57.5 µM; THP-1 LPS/ATP IL-1B secretion, AlphaLISA, 16 h; active compounds read low; in the data active means activity change below about -50%; inconclusive means mostly about -30% to -49%
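THP-1 cells pretreated 1 hr with compounds (up to 57.5 uM final), then stimulated with LPS (250 ng/mL final) plus ATP (1.25 mM final); secreted IL-1B measured by AlphaLISA after 16 hr, decreased signal indicating inhibition.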
DT40 TDP1 no CPT: qHTS for Inhibitors of human tyrosyl-DNA phosphodiesterase 1 (TDP1): qHTS in cells in absence of CPT; DT40 Tdp1-/- hTDP1 cells, no CPT, ATP luminescence, 48 h; Potency, µM (titrated, usually from 46.2 µM), for the others: top-dose activity change, negative = growth inhibition, usual class: inhibitors; 15% of 420,000 active; AID 686978, 2013; further: potency means the concentration at half of the fitted maximal effect; nearly all actives have a fitted effect of over 55% in size
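Compound effects on proliferation are scored in DT40 Tdp1-/-;hTDP1 cells in the absence of CPT. ATP levels (CellTiter-Glo luminescence) are recorded after a ≥48 hr, 37 °C incubation.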
Six1-Eya2 inh: Six1/Eya2 interaction inhibition | AID 651725 | 0.56% of 360,000 active | Q15475+O00167 | activity change, % (concentration not given with the values) | AlphaScreen GST-Six1/His-Eya2 binding, biochemical; active compounds read low; in the data active means activity change below about -65%; inconclusive means mostly about -30% to -63%
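Six1/Eya2 binding was read as AlphaScreen signal after compounds were pinned into GST-Six1 plus His-tagged Eya2 (5X stock 250/500 nM) in pH 8.0 Tris/NaCl/TCEP buffer, beads added, then incubated 1 h, 37 C, dark.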
DT40 TDP1 CPT: DT40-hTDP1 cell growth loss with CPT; chicken DT40 Tdp1-/-;hTDP1 cells + 20 nM CPT, ATP luminescence, 48 h; Potency, µM (highest dose often 46.2 µM), without a hit: at the highest dose activity change, negative = growth inhibition, hits mostly inhibitors; 12% of 420,000 active; AID 686979; further: potency means the concentration at half of the fitted maximal effect; nearly all actives have a fitted effect of over 55% in size
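Cell growth measured by CellTiter-Glo luminescence after a minimum 48 h, 37 C compound exposure with 20 nM CPT in Tdp1-knockout DT40 cells stably expressing hTDP1, seeded 400/well; qHTS titration format.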
CtBP-E1A inh: inhibitors of CtBP/E1A interaction; AlphaScreen GST-E1A/His-CtBP binding, 1536-well; active compounds read low; 0.49% of 340,000 active; activity change, % (no concentration beside the values); AID 651724; in the data active means activity change below about -65%; inconclusive means mostly about -30% to -63%
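AlphaScreen with 125 nM GST-E1A and 125 nM His-CtBP (5X stocks) in Tris pH 8.0, 300 mM NaCl, BSA, Tween 20, TCEP. Compounds preincubated 2 h at 37 deg C, then glutathione donor/nickel acceptor beads added for 1 h at 37 deg C in dark.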
TDP1 block: blocks human tyrosyl-DNA phosphodiesterase 1 | Q9NUW8 | recombinant TDP1, AlphaScreen DNA substrate cleavage | Potency, µM (doses to about 130 µM), for inactives: at the top dose activity change, negative = inhibition, hits mostly inhibitors | 0.28% of 350,000 active | AID 485290; further: potency means the concentration at half of the fitted maximal effect; nearly all actives have a fitted effect of over 40% in size
Target sequence (Q9NUW8 whole entry, looked up): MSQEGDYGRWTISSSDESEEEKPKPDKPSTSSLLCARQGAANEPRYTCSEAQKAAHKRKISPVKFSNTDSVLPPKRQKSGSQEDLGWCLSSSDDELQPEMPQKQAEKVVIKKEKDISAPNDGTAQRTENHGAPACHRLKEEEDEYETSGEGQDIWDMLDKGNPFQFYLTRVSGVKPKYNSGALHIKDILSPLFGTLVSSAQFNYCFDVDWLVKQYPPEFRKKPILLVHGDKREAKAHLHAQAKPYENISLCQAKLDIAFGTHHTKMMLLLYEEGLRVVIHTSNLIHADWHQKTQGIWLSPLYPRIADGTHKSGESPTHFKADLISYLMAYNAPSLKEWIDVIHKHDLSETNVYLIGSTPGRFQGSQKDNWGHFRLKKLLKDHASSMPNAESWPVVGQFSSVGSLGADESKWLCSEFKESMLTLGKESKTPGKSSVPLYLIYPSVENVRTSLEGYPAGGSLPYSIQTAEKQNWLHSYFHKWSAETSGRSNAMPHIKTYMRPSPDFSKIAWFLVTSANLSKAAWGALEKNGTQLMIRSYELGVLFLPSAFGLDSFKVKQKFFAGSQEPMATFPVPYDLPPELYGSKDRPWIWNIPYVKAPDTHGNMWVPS
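Recombinant human Tdp1 (E. coli-expressed, 1 nM final) preincubated with compounds 15 min at room temperature, then 5'-biotin/3'-phosphotyrosine-FITC DNA substrate (15 nM final) added for 5 min. AlphaScreen beads (10 ug/ml final) added 10 min; cleavage lowers signal.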
* marks the source's active call; other numbers are inactive results; [ ] = dose if it differs, or a comment. Most compounds without a hit are left out; they make up all but 18% or so of the library. Unless noted, the call rests on the fitted dose curve; in most records, active means well fitted curve in the direction sought with a large enough effect; inconclusive means small, poorly fitted or top-dose-only effect, or another doubt; inactive means no such curve, though single readings can be large; an effect the other way counts as inactive or inconclusive. On the % scale 0 is the no-effect control and ±100 the full control effect.

Results for CCOP(=O)(OCC)C(NC(=O)Nc1cccc(Cl)c1)C(N)=O (centres undefined) ?
IL-1B inflam inh: -12; DT40 TDP1 no CPT: -9%; Six1-Eya2 inh: 13; DT40 TDP1 CPT: -10%; TDP1 block: 1%

What do the screens show for `Cc1ccc(-n2cccn2)c(CN2CCCC(C(=O)c3sccc3C)C2)c1` (centres undefined)?
IL-1B inflam inh: -95*; DT40 TDP1 no CPT: 23µM*; Six1-Eya2 inh: 9; DT40 TDP1 CPT: 23µM*; CtBP-E1A inh: 8; TDP1 block: 5%

What do the screens show for `Oc1c(Br)cc(Br)cc1/C=N/NC(=S)N[C@H]1CC2C=CC1C2` (some centres undefined)?
IL-1B inflam inh: 90; DT40 TDP1 no CPT: inconclusive; Six1-Eya2 inh: -23; DT40 TDP1 CPT: inconclusive; CtBP-E1A inh: -25; TDP1 block: 11%

How did Cc1cccc(/C=N/NC(=O)c2ccc3c(c2)OCCO3)c1O do in these assays?
TDP1 block: 5%

What do the screens show for `CCCCOc1ccc(C(=O)NCC(=O)NCC(c2ccco2)N2CCCCC2)cc1` (centres undefined)?
IL-1B inflam inh: 10; DT40 TDP1 no CPT: -13%; Six1-Eya2 inh: 13; DT40 TDP1 CPT: inconclusive; CtBP-E1A inh: 0

How did Cc1sc(NC(=O)CN(Cc2ccc(F)cc2)C(=O)C(C)C)c(C(N)=O)c1C do in these assays?
IL-1B inflam inh: inconclusive; DT40 TDP1 no CPT: 2.3µM*; Six1-Eya2 inh: 4; DT40 TDP1 CPT: 3.7µM*; CtBP-E1A inh: 9; TDP1 block: 1%

What do the screens show for `CC(=O)c1c(C(C)=O)c(C)n(Cc2ccccc2)c1C`?
IL-1B inflam inh: 10; DT40 TDP1 no CPT: inconclusive; Six1-Eya2 inh: 5; DT40 TDP1 CPT: -19%; CtBP-E1A inh: 4; TDP1 block: 2%

Results for Cc1ccc(S(=O)(=O)N2CCOCC2)cc1NC(=O)CSc1nnc2n1CCCCC2 ?
IL-1B inflam inh: 5; DT40 TDP1 no CPT: 21%; Six1-Eya2 inh: 2; DT40 TDP1 CPT: -5%; CtBP-E1A inh: 2; TDP1 block: 0%

How did Cc1cc(C)cc(NC(=O)CN2C(=O)C3CC=CCC3C2=O)c1 (centres undefined) do in these assays?
IL-1B inflam inh: -12; DT40 TDP1 no CPT: -3%; Six1-Eya2 inh: 4; DT40 TDP1 CPT: -4%; CtBP-E1A inh: 6; TDP1 block: 0%[56.1 µM]

Results for COc1ccc(CNC(=S)Nc2cccc(OC)c2)cc1 ?
IL-1B inflam inh: -27; DT40 TDP1 no CPT: -13%; Six1-Eya2 inh: -3; DT40 TDP1 CPT: 1%; CtBP-E1A inh: -7; TDP1 block: 3%

Results for CC1c2cc3c(cc2CCN1CC(=O)Nc1ccccc1)OCCCO3 (centres undefined) ?
IL-1B inflam inh: 6; DT40 TDP1 no CPT: 23µM*; Six1-Eya2 inh: 0; DT40 TDP1 CPT: 15µM*; CtBP-E1A inh: -19

What do the screens show for `Cc1ccnc(Nc2nc(-c3ccc(F)cc3)cs2)c1`?
IL-1B inflam inh: -93*; DT40 TDP1 no CPT: inconclusive; Six1-Eya2 inh: -8; DT40 TDP1 CPT: inconclusive; CtBP-E1A inh: -14

How did Clc1ccc(-c2nc3ccccc3n2OCc2ccccc2)cc1 do in these assays?
IL-1B inflam inh: 11; DT40 TDP1 no CPT: 21µM*; Six1-Eya2 inh: 0; DT40 TDP1 CPT: 21µM*; CtBP-E1A inh: 4; TDP1 block: -1%

What do the screens show for `CC(C)c1cc(C(=O)N2CCCC(CCC(=O)NCc3ccccc3F)C2)n(C)n1` (centres undefined)?
IL-1B inflam inh: 22; DT40 TDP1 no CPT: 13µM*; Six1-Eya2 inh: 4; DT40 TDP1 CPT: inconclusive; CtBP-E1A inh: 9; TDP1 block: 0%

How did CSC1=NCCN1C(=O)c1cccs1 do in these assays?
IL-1B inflam inh: -15; DT40 TDP1 no CPT: -12%; Six1-Eya2 inh: -5; DT40 TDP1 CPT: 0%; CtBP-E1A inh: 0; TDP1 block: 4%

How did O=C(NCC(c1ccco1)N1CCc2ccccc21)c1ccccc1Br (centres undefined) do in these assays?
IL-1B inflam inh: -7; DT40 TDP1 no CPT: inconclusive; Six1-Eya2 inh: -24; DT40 TDP1 CPT: 21µM*; CtBP-E1A inh: -4

How did NC(=O)CSc1cn(Cc2ccccc2)c2ccccc12 do in these assays?
IL-1B inflam inh: -65*; DT40 TDP1 no CPT: inconclusive; Six1-Eya2 inh: -2; DT40 TDP1 CPT: inconclusive; CtBP-E1A inh: 1; TDP1 block: 1%

Results for O=C(CCNS(=O)(=O)c1ccc(OC(F)(F)F)cc1)NCCc1c[nH]c2ccccc12 ?
IL-1B inflam inh: -8; DT40 TDP1 no CPT: 23µM*; Six1-Eya2 inh: -3; DT40 TDP1 CPT: 15µM*; CtBP-E1A inh: 2; TDP1 block: 2%

What do the screens show for `CC(=O)c1ccc(OCC(=O)NC2CCCCCC2)cc1`?
IL-1B inflam inh: 14; DT40 TDP1 no CPT: -13%; Six1-Eya2 inh: 14; DT40 TDP1 CPT: -5%; CtBP-E1A inh: 1; TDP1 block: -7%

Results for CC[C@]12c3[nH]c4ccc(OC)cc4c3CCN1C(=O)C(CC(=O)NCCCN(C)C)C[C@@H]2C(=O)N1CCN(C(=O)C2CC2)CC1 (some centres undefined) ?
IL-1B inflam inh: 7; DT40 TDP1 no CPT: 15%; Six1-Eya2 inh: 0; DT40 TDP1 CPT: 7%; CtBP-E1A inh: 4; TDP1 block: 1%[56.1 µM]

Results for CN(C(=O)CCl)C1CCCc2ccccc21 (centres undefined) ?
IL-1B inflam inh: -107*; DT40 TDP1 no CPT: 2.9µM*; Six1-Eya2 inh: 10; DT40 TDP1 CPT: 2.6µM*; CtBP-E1A inh: -18; TDP1 block: -8%

Results for CO/N=C(/C(=O)NC1C(=O)N2C(C(=O)O)=C(COC(N)=O)CSC12)c1ccco1 (centres undefined) ?
DT40 TDP1 no CPT: 0%; DT40 TDP1 CPT: 7%; TDP1 block: 22µM*

Results for COc1ccccc1CNC(=O)c1cc2sccc2n1Cc1ccc(Cl)cc1 ?
DT40 TDP1 no CPT: inconclusive; DT40 TDP1 CPT: inconclusive; TDP1 block: 6%

Results for COc1ccc(-c2cc(C(=O)N(C)CC(=O)Nc3cccc(F)c3)c3ccccc3n2)cc1OC ?
IL-1B inflam inh: -2; DT40 TDP1 no CPT: 21µM*; Six1-Eya2 inh: -2; DT40 TDP1 CPT: 21µM*; CtBP-E1A inh: 0

What do the screens show for `Cc1ccccc1S(=O)(=O)NC(=O)C1(C)CCN1C(=O)C1CCCCC1` (centres undefined)?
IL-1B inflam inh: 27; DT40 TDP1 no CPT: -3%; Six1-Eya2 inh: 1; DT40 TDP1 CPT: 1%; CtBP-E1A inh: 1

What do the screens show for `CN(C)c1ccc(C(C(=O)NCC2CCCO2)N(Cc2ccccc2)C(=O)c2snc(C(N)=O)c2N)cc1` (centres undefined)?
IL-1B inflam inh: -11; DT40 TDP1 no CPT: 18µM*; Six1-Eya2 inh: -12; DT40 TDP1 CPT: 10µM*; CtBP-E1A inh: -15

What do the screens show for `CCC(C)NC(=O)Cc1ccc(NC(=O)N2CCCCc3ccccc32)cc1` (centres undefined)?
DT40 TDP1 no CPT: inconclusive; DT40 TDP1 CPT: inconclusive; TDP1 block: -3%
